Results on 8 compounds are retold here after paper PMC5540273 (PLoS ONE, 2017).

SMILES strings stand for the structures.

Details in all cases: concentration: 1 μM, replicates: in singlicate; n = 1
The test system of test [1] is CHEK2.
The test system of test [2] is CIT.
For test [3], the system named is CLK1.
In test [4] the test system is CLK2.
Test [5] relates to CLK3.
For test [6], the system named is CLK4.
The subject of test [7] is CSF1R-autoinhibited.
Test [8] concerns CSF1R.
Test [9] concerns CSK.
The test system of test [10] is CSNK1A1L.
In test [11] the test system is CSNK1A1.
Test [12] relates to CSNK1D.
Test [13] has as its system CSNK1E.
Test [14] concerns CSNK1G1.
Test [15] relates to CSNK1G2.
The test system of test [16] is CSNK1G3.
The subject of test [17] is CSNK2A1.
Test [18] concerns CSNK2A2.
In test [19] the test system is T1, CTK.
T1 construct: gene MATK

The subject of test [20] is DAPK1.
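Note: KINOMEscan kinase panel screen.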

On to `O=c1cc(N2CCOCC2)nc2n(Cc3cccc(Cl)c3Cl)ccn12` [GSK2286295], for which the “%Inh” value came to 0% in test [1]; 5% in test [2]; 64% in [3]; 14% in [4]; 13% in [5]; 51% in test [6]. Besides, the “%Inh” value is recorded as 0% in [7]; 25% in test [8]; 0% in test [9]; 6% in [10]; 27% in test [11]; 26% in test [12]. Moreover, the “%Inh” value in test [13] is 41%; in [14], 10%; in test [15], 0%; in test [16], 41%; in [17] it was 2%; in [18] it was 5%. Further, the “%Inh” value is 0% in test [19] and 8% in test [20].

`COc1ccc(Nc2nccc(-c3cccc(NC(=O)c4cc5cc(F)ccc5[nH]4)c3)n2)cc1` [GSK1229782]: the “%Inh” value in test [1] is reported as 37%; in [2] it was 44%; in test [3] it was 33%; in test [4], 0%; in test [5], 12%; in test [6], 28%. In addition, the “%Inh” value amounted to 57% in test [7]; 10% in test [8]; 0% in test [9]; 20% in [10]; 0% in [11]; 37% in test [12]. For the same compound, the “%Inh” value in [13] is reported as 33%; in [14], 13%; in test [15] it was 17%; in test [16], 32%; in test [17], 8%; in test [18], 27%. In addition, the “%Inh” value in test [19] and in test [20] was 0% in each case.

With `Cc1ccccc1-n1cnc2c(N)ncnc21` [SKF-97510], the “%Inh” value in test [1] was found to be 0%; in test [2] it was 0%; in [3], 2%; in [4] it was 26%; in [5], 0%; in test [6], 0%. The “%Inh” value in test [7] is reported as 0%; in [8], 6%; in test [9] it was 7%; in test [10], 0%; in test [11] it was 0%; in [12], 5%. For the same compound, the “%Inh” value in test [13] is 11%; in test [14], 0%; in test [15], 0%; in test [16], 0%; in [17], 0%; in [18] it was 0%. In addition, the “%Inh” value in [19] was 0%; in test [20], 94.8%.

As for `CS(=O)(=O)c1ccc(-c2c(-c3ncn[nH]3)sc(N3CCOCC3)c2C#N)cc1`, the “%Inh” value in test [1] is reported as 5%; in test [2], 4%; in test [3] it was 5%; in test [4] it was 8%; in [5], 0%; in test [6], 0%. Moreover, the “%Inh” value in test [7] is 0%; in [8] it was 27%; in [9], 16%; in test [10] it was 0%; in test [11], 48%; in test [12] it was 0%. Also, the “%Inh” value in [13] was 4%; in test [14], 1%; in test [15], 0%; in [16], 0%; in test [17], 0%; in [18], 24%. The “%Inh” value is 26% in [19] and 5% in test [20].

For `Cc1ccc(C(=O)Nc2ccc(Nc3ccnc4cc(-c5ccccn5)ccc34)cc2O)cc1.Cl` [GW440146], the “%Inh” value in test [1] is on record as 4%; in test [2] it was 2%; in test [3] it was 13%; in [4], 1%; in test [5] it was 0%; in [6], 23%. In addition, the “%Inh” value came out at 0% in test [7]; 35% in test [8]; 34% in test [9]; 0% in [10]; 0% in test [11]; 7% in test [12]. Moreover, the “%Inh” value in [13] is recorded as 23%; in [14] it was 0%; in [15] it was 0%; in [16], 4%; in test [17], 0%; in test [18], 0%. Further, the “%Inh” value in [19] and in [20] was 0% each time.

Regarding `COc1cccc(-c2cc(-c3c[nH]nc3-c3ccccn3)ccn2)c1` [GW680338], the “%Inh” value in test [1] was found to be 18%; in test [2], 7%; in test [3], 22%; in test [4], 22%; in [5], 0%; in test [6], 28%. The “%Inh” value in [7] came out at 51%; in [8], 0%; in [9], 0%; in test [10], 8%; in [11] it was 31%; in test [12] it was 25%. For the same compound, the “%Inh” value in [13] turned out to be 23%; in test [14], 1%; in [15], 3%; in test [16] it was 10%; in test [17], 4%; in test [18] it was 11%. In addition, the “%Inh” value in [19] and in test [20] was 0% in each case.

`Fc1cc(Cl)ccc1Nc1ccnc2cc(-c3ccc(CN4CCCCC4)o3)ccc12` [GW560116]: the “%Inh” value was 35% in test [1]; 63% in test [2]; 11% in test [3]; 0% in test [4]; 0% in test [5]; 27% in test [6]. Moreover, the “%Inh” value was 0% in test [7]; 20% in test [8]; 0% in test [9]; 1% in [10]; 0% in [11]; 7% in test [12]. The “%Inh” value was found to be 46% in [13]; 11% in test [14]; 0% in test [15]; 23% in test [16]; 0% in test [17]; 94.6% in [18]. Further, the “%Inh” value in [19] came out at 0%; in test [20], 1%.

For the compound `Cc1csc(-c2nc(Nc3ccncc3)c3ccccc3n2)n1` [GW869640], the “%Inh” value in test [1] turned out to be 15%; in test [2], 61%; in test [3], 15%; in test [4], 19%; in test [5] it was 35%; in test [6] it was 8%. Further, the “%Inh” value in [7] stood at 28%; in [8], 0%; in test [9], 3%; in [10], 10%; in test [11], 28%; in test [12], 46%. Further, the “%Inh” value in [13] is recorded as 41%; in test [14] it was 0%; in test [15], 9%; in test [16] it was 0%; in [17], 28%; in test [18], 26%. In addition, the “%Inh” value in test [19] was found to be 36%; in [20] it was 22%.
